Assay outcomes (PubChem)
GSIS activator = primary screen for activators of insulin secretion dependent on glucose, INS-1E cells, GLuc reporter luminescence; activation, % at 16.6 µM; actives 0.61% (n = 370,000); INS-1E GLuc reporter insulin secretion, 2-3 h;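 active = lowest replicate activation of at least 40%, so every replicate reaches that level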
NSD2 HMT inh = inhibitors of human histone methyltransferase NSD2. actives 0.54% (n = 310,000). NSD2 peptide methylation, AlphaScreen, 120 min. O96028. AID 743445. inhibition, % at 12.5 µM
miR-122 sensor = miR-122 inhibition in Huh7 cells; Huh7 miR-122 Renilla luciferase sensor, 48 h; neutral wells = 0, positive control = 100; activation (reporter increase), % at 12.5 µM; actives 0.3% (n = 340,000); AID 602342;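 active = mean replicate activation score at least 90 and every replicate individually at or above 90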;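 also: higher luciferase means less miR-122 activity so hits act as miR-122 inhibitors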
Dyrk1A ADPGlo = blocks rat Dyrk1A kinase activity; inhibition, % at 12.5 µM; Q63470; actives 0.43% (n = 310,000); ADP-Glo luminescence, NFATc1 peptide
MITF act = activators of MITF-driven TRPM1 promoter activity in SK-MEL-5 cells | activation, % at 12.5 µM | actives 0.75% (n = 300,000) | SK-MEL-5 TRPM1-promoter luciferase, 24 h; % of positive control, neutral wells = 0;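 active = mean activation of at least 80% with every replicate also reaching 80%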
Wnt act = activates Wnt/beta-catenin signaling in a reporter cell assay. AID 743398. activator, plate reader. activation, % at 9.35 µM. actives 1.2% (n = 300,000); in the data active = activation above about 30%, passing the limit was not always enough
Large screens that a line does not name were inactive; ! = repeats disagree. An excerpt weighted towards active compounds, which were near 2.4% of everything screened. Rule as the data show it, unless noted: active = inhibition above about 50%; inactive = the rest.

COC1=C(Nc2ccc(C)cc2)C(=O)c2ccccc2C1=O	NSD2 HMT inh 77.6 (no result: miR-122 sensor)
CCc1ccc(C(=O)N/N=C(\C)c2cccnc2)s1	MITF act 109
COc1ccc(OCc2nnc3n2N=C(c2ccc(C)cc2)CS3)cc1	none (no result: NSD2 HMT inh, miR-122 sensor)
COc1ccc(C2=CC(=O)CC(C)(C)C2)cc1	none (no result: NSD2 HMT inh, miR-122 sensor)
COc1ccc(NC(=O)CN(C)C(=O)CNC(=O)c2sc3ccccc3c2Cl)cc1	MITF act 93
COC1=C(Nc2ccccc2)C(=O)c2ccccc2C1=O	NSD2 HMT inh 75.5 (no result: miR-122 sensor, Wnt act)
COc1ccccc1NC(=O)CSc1nnc2ccc(-c3cccnc3)nn12	none
Cc1ccc(-c2nnc(Nc3ccc4c(c3)OCO4)c3ccccc23)cc1S(N)(=O)=O	miR-122 sensor 180 (no result: GSIS activator)
CN1[C@H](C(=O)NCCN2CCCCC2)[C@@H](CO)[C@@H]2Cn3c(ccc(-c4ccc(F)cc4)c3=O)[C@@H]21	none (no result: NSD2 HMT inh, Dyrk1A ADPGlo, MITF act, Wnt act)
CCC(=O)N(C)C[C@@H]1Oc2cc(Br)ccc2S(=O)(=O)N([C@@H](C)CO)C[C@H]1C	none (no result: NSD2 HMT inh, Dyrk1A ADPGlo, MITF act, Wnt act)
CCSc1nnc(NC(=O)c2ccccc2)s1	MITF act 104.3 (no result: miR-122 sensor)
COc1ccc2c3c([nH]c2c1)[C@H](CO)N(C(=O)c1ccncc1)CC31CCN(C(=O)C2CCC2)CC1	none (no result: NSD2 HMT inh, miR-122 sensor, Dyrk1A ADPGlo, MITF act, Wnt act)
CCNC(=O)C[C@@H]1CC[C@@H](NC(=O)C2CCOCC2)[C@@H](CO)O1	none (no result: NSD2 HMT inh, miR-122 sensor, Dyrk1A ADPGlo, MITF act, Wnt act)
CCCn1nc([N+](=O)[O-])c(C(C#N)c2nc3ccccc3s2)c(Cl)c1=O (centres undefined)	NSD2 HMT inh 51.7 (no result: Wnt act)
CN(C)C(=O)[C@H]1[C@H](CO)[C@H]2Cn3c(ccc(C4=CCCCC4)c3=O)[C@@H]1N2Cc1cccnc1	none (no result: NSD2 HMT inh, Dyrk1A ADPGlo, MITF act, Wnt act)
COc1ccc(NC(=O)N(C)C[C@H]2OCCCC[C@H](C)Oc3ccc(NC(=O)Nc4c(C)noc4C)cc3C(=O)N([C@@H](C)CO)C[C@@H]2C)cc1	none (no result: NSD2 HMT inh, Dyrk1A ADPGlo, MITF act, Wnt act)
Cc1ccc(C)c(S(=O)(=O)Nc2cc3c4c(c2)CCC(=O)N4CCC3)c1	miR-122 sensor 218
COc1ccc2c3c([nH]c2c1)[C@H](CO)N(C(=O)Nc1ccc(F)cc1)CC31CCN(S(=O)(=O)c2cccc(C)c2)CC1	none (no result: NSD2 HMT inh, miR-122 sensor, Dyrk1A ADPGlo, MITF act, Wnt act)
Cc1ccc(C(=O)/C=C/c2ccc(-c3ccccc3[N+](=O)[O-])o2)cc1	none (no result: GSIS activator, miR-122 sensor)
CC(C)NC(=O)C1(C)CN(S(C)(=O)=O)CC(=O)N1CCCN1CCOCC1 (centres undefined)	GSIS activator 43.7 (no result: miR-122 sensor, Dyrk1A ADPGlo, MITF act)
CCSc1nnc(NC(=O)c2cc3c(s2)CCCC3)s1	MITF act 105.4 (no result: GSIS activator, Wnt act)
COc1ccc(-n2nc(C(=O)NCC(=O)N3CCN(c4ccccc4)CC3)c3ccccc3c2=O)c(OC)c1	MITF act 97 (no result: miR-122 sensor)
O=[N+]([O-])c1ccc(S(=O)(=O)c2ccccc2)nc1	GSIS activator 77 (no result: NSD2 HMT inh, miR-122 sensor)
COc1ccc(S(=O)(=O)N(C)C[C@@H]2Oc3c(NS(=O)(=O)c4ccc(C)cc4)cccc3C(=O)N([C@@H](C)CO)C[C@H]2C)cc1	none (no result: NSD2 HMT inh, miR-122 sensor, Dyrk1A ADPGlo, MITF act, Wnt act)
O=C(CCn1ccc2cc(S(=O)(=O)N3CCCC3)ccc21)NCc1ccccc1	none
Cc1ccc(C2C(C#N)=C(N)Oc3nc(-c4ccccc4)[nH]c32)o1 (centres undefined)	none (no result: GSIS activator, NSD2 HMT inh, Wnt act)
O=C(/C=C/c1ccco1)NC(=S)Nc1ccc(N2CCOCC2)c(Cl)c1	miR-122 sensor 104 (no result: GSIS activator, Wnt act)
CCc1cccc(NS(=O)(=O)c2ccc3c(c2)n(C)c(=O)n3C)c1	miR-122 sensor 116.8
COCc1c(C(=O)OCC(=O)N2c3ccccc3CC2C)oc2ccccc12 (centres undefined)	none (no result: GSIS activator, MITF act)
Cc1ccc(S(=O)(=O)Nc2ccc3c(c2)C(=O)N([C@H](C)CO)C[C@H](C)[C@H](CN(C)Cc2ccc(C(=O)O)cc2)O3)cc1	none (no result: NSD2 HMT inh, Dyrk1A ADPGlo, MITF act, Wnt act)
CC(=O)/C=C1/SC(CC(=O)O)C(=O)N1c1ccccc1 (centres undefined)	NSD2 HMT inh 114.6 (no result: GSIS activator, Wnt act)
CCc1nnc(NC(=O)Nc2ccccc2OC)s1	MITF act 135 (no result: GSIS activator, Dyrk1A ADPGlo)
